Measured values published in paper PMC7862700, “An all-to-all approach to the identification of sequence-specific readers for epigenetic DNA modifications on cytosine”.

Key:
Assay in all cases: DAPPL (digital affinity profiling via proximity ligation, sequencing); 10 mM Tris-HCl pH 7.5, 50 mM NaCl, 1 mM DTT, 4% glycerol, room temperature, 30 min; GST-TFs on glutathione beads, 16-mer random dsDNA library, 0.1% formaldehyde crosslink after washing; high values mean tight binding
Details in all cases: protein: recombinant; tags: N-terminal GST; dsDNA, one strand shown
ELK1 = molecular target: T1, ELK1 (Homo sapiens, UniProt P19419 1-428)
T1 sequence: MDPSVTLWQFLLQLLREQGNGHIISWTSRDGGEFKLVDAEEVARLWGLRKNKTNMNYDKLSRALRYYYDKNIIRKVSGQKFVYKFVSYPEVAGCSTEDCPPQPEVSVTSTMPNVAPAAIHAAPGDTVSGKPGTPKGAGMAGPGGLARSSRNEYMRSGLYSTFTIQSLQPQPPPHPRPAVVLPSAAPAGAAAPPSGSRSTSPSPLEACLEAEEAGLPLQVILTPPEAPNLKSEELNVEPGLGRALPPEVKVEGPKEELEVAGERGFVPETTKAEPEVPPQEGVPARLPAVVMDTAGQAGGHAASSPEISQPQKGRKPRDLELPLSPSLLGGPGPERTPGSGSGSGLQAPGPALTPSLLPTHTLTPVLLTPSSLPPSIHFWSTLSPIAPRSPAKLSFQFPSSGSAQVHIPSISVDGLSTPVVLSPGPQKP
Procedure, shortened: (§1)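 Binding signal is each hexamer's read frequency for a factor divided by its frequency in the tag-only sample. The factors were GST-fused human transcription factors from yeast, captured on glutathione beads, DNA-barcoded and pooled with that sample. Pools were incubated with 200 nmole of a random double-stranded 16-mer DNA library in Tris/NaCl/DTT/glycerol buffer at room temperature for 30 min, then washed, crosslinked with 0.1% formaldehyde, proximity-ligated with BsaI/T4 ligase (1 h, 37 °C), PCR-amplified and sequenced on an Illumina NextSeq500.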

GABPA = molecular target: T2, GABPA (Homo sapiens, UniProt Q06546 1-454)
T2 sequence: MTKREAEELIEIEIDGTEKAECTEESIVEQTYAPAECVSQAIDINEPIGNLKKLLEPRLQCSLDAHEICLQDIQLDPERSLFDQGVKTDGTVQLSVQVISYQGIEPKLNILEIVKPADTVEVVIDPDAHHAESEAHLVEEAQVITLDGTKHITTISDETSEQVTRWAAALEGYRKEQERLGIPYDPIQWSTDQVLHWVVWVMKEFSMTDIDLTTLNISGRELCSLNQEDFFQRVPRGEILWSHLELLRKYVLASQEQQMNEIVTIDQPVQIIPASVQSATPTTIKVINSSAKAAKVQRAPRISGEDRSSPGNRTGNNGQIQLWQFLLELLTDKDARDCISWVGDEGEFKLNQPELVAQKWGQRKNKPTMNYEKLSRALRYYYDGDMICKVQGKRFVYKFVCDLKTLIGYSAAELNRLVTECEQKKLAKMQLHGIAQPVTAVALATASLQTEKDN
Procedure, shortened: as §1

ERG = molecular target: T3, ERG (Homo sapiens, UniProt P11308 1-479)
T3 sequence: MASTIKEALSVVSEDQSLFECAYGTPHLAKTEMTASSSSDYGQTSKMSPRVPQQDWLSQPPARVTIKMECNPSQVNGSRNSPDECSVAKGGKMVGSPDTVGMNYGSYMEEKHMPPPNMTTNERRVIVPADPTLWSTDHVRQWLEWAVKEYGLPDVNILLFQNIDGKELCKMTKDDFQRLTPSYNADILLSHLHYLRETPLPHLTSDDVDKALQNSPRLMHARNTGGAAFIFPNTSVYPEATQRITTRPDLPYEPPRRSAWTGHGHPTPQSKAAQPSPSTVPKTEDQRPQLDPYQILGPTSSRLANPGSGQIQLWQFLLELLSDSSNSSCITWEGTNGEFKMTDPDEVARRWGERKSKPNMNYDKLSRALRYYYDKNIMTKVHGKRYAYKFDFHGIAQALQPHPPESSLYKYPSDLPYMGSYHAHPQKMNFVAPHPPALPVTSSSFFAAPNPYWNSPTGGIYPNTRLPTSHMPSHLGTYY
Procedure, shortened: as §1

ELF1 = ELF1 (Homo sapiens, UniProt P32519 1-619)
Procedure, shortened: as §1

EHF = molecular target: T4, EHF (Homo sapiens, UniProt Q9NZC4 1-300)
T4 sequence: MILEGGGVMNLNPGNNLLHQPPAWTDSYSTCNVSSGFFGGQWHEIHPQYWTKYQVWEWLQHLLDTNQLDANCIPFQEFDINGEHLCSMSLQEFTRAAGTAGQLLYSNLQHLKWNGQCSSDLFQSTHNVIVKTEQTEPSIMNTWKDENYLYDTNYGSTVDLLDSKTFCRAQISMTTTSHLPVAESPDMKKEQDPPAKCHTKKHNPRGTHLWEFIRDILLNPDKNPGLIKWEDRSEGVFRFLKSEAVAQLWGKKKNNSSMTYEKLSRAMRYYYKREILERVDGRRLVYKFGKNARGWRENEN
Procedure, shortened: as §1

SPIB = SPIB (Homo sapiens, UniProt Q01892 1-262)
Procedure, shortened: as §1

ETV5 = ETV5 (Homo sapiens, UniProt P41161 1-510)
Procedure, shortened: as §1

ELK4 = molecular target: T5, ELK4 (Homo sapiens, UniProt P28324-2 1-405)
T5 sequence: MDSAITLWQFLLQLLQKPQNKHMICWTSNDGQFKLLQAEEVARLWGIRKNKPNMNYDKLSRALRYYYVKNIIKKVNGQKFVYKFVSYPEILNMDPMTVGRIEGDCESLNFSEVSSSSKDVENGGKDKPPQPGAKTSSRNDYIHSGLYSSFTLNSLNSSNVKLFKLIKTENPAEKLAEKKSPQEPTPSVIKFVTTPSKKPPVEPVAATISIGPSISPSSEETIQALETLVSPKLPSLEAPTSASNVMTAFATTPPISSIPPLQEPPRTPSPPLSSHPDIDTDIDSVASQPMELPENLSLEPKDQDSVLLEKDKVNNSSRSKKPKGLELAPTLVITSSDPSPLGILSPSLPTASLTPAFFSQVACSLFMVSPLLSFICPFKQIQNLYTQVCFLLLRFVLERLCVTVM
Procedure, shortened: as §1

ELF3 = molecular target: T6, ELF3 (Homo sapiens, UniProt P78545 1-371)
T6 sequence: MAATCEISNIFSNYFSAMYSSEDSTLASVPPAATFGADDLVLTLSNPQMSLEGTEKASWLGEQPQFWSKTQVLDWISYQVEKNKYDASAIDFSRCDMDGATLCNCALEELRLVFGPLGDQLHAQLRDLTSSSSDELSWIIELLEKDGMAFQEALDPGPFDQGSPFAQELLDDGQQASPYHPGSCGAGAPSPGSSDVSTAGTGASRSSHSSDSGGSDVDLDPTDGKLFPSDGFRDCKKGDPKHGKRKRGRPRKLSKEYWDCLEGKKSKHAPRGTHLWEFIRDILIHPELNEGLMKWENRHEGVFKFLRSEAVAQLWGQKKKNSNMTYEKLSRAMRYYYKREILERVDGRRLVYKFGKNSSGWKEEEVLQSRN
Procedure, shortened: as §1

ETV1 = ETV1 (Homo sapiens, UniProt P50549 1-477)
Procedure, shortened: as §1

ERF = molecular target: T7, ERF (Homo sapiens, UniProt P50548 1-548)
T7 sequence: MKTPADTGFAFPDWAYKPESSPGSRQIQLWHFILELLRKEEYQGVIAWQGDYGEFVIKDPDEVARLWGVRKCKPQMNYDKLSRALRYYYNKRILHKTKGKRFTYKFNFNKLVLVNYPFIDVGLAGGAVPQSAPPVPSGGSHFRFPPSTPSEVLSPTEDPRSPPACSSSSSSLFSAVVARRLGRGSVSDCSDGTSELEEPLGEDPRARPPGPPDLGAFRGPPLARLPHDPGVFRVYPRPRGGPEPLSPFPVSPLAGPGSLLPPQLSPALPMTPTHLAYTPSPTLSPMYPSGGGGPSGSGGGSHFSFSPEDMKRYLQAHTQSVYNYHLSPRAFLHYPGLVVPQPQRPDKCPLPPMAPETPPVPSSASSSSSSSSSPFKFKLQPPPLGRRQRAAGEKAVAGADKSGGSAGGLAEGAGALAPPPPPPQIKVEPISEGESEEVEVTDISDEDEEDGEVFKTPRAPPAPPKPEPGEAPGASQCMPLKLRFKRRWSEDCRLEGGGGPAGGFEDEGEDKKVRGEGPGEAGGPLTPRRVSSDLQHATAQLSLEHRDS
Procedure, shortened: as §1

ETV3L = molecular target: T8, ETV3L (Homo sapiens, UniProt Q6ZN32 1-361)
T8 sequence: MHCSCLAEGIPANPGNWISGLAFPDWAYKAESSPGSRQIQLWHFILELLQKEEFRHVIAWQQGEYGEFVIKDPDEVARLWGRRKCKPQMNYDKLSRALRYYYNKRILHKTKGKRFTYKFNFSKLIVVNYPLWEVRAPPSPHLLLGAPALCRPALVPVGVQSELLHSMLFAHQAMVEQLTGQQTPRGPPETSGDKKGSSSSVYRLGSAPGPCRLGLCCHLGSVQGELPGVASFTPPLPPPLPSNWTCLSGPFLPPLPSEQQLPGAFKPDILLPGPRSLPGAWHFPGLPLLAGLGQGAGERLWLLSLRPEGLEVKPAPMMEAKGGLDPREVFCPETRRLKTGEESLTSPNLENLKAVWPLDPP
Procedure, shortened: as §1

SPDEF = molecular target: T9, SPDEF (Homo sapiens, UniProt O95238 1-335)
T9 sequence: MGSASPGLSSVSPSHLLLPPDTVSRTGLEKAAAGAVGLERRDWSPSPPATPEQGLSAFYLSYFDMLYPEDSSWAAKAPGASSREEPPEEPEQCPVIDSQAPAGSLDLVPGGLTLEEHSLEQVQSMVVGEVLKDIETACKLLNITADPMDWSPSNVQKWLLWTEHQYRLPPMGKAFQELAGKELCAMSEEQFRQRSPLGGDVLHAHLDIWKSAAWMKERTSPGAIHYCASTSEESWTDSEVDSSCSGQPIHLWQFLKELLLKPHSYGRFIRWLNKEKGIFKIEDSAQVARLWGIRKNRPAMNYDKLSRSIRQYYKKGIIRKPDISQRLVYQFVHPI
Procedure, shortened: as §1

ETV7 = molecular target: T10, ETV7 (Homo sapiens, UniProt Q9Y603 1-341)
T10 sequence: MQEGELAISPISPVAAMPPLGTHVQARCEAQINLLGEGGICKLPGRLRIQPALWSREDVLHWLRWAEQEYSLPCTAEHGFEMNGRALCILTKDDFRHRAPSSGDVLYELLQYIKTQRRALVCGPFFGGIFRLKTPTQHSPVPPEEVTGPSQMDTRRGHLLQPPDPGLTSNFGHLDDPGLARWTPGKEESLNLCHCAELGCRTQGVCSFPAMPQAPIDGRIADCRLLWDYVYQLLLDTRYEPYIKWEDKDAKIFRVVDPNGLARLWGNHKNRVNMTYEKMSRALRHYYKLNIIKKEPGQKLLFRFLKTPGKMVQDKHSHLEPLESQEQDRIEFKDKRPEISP
Procedure, shortened: as §1

ETV6 = ETV6 (Homo sapiens, UniProt P41212 1-452)
Procedure, shortened: as §1

Chain of SPIB (Q01892 whole entry): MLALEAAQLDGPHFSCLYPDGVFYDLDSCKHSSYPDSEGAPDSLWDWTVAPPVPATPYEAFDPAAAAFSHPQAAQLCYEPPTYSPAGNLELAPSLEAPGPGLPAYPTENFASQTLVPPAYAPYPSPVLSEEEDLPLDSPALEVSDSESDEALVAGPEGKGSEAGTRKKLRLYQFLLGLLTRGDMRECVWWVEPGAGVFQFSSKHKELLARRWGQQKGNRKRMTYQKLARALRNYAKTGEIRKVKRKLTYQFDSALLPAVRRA
Chain of ETV5 (P41161 whole entry): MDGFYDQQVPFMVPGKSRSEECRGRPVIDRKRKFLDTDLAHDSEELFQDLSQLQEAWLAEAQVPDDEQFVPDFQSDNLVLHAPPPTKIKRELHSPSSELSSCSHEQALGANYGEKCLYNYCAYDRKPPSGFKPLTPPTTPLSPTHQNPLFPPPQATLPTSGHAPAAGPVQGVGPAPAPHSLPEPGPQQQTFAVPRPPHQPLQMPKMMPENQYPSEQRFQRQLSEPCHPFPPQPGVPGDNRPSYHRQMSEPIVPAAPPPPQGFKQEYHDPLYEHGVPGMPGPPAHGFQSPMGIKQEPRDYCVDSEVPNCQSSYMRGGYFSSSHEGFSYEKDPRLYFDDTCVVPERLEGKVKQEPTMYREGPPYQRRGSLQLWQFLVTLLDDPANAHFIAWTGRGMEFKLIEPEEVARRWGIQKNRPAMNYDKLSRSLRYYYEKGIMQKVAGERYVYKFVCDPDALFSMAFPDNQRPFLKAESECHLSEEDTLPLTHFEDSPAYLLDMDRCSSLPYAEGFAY
Chain of ETV1 (P50549 whole entry): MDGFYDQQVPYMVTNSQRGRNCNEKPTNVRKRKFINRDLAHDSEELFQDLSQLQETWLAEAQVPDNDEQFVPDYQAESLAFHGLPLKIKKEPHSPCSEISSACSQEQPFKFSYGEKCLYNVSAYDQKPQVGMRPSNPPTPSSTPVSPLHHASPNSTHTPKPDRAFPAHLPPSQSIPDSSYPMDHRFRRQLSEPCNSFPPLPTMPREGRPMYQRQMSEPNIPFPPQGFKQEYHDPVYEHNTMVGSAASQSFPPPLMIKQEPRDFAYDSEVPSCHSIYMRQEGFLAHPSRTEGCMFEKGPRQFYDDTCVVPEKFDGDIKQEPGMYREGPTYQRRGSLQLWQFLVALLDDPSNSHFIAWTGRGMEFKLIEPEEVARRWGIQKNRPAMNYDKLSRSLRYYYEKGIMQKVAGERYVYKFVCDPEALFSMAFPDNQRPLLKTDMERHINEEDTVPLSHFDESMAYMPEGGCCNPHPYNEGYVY
Chain of ETV6 (P41212 whole entry): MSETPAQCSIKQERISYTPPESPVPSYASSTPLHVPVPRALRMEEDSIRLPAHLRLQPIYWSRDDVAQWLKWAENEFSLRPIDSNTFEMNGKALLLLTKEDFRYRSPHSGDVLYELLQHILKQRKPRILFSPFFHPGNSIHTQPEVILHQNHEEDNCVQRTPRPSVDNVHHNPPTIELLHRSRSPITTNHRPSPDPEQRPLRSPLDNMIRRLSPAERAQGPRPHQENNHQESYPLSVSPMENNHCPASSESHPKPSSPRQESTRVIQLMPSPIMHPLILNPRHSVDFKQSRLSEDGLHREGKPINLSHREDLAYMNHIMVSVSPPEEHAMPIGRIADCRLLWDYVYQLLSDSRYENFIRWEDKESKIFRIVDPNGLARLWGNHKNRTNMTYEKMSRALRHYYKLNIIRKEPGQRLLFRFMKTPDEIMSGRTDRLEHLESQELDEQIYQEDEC
Chain of ELF1 (P32519 whole entry): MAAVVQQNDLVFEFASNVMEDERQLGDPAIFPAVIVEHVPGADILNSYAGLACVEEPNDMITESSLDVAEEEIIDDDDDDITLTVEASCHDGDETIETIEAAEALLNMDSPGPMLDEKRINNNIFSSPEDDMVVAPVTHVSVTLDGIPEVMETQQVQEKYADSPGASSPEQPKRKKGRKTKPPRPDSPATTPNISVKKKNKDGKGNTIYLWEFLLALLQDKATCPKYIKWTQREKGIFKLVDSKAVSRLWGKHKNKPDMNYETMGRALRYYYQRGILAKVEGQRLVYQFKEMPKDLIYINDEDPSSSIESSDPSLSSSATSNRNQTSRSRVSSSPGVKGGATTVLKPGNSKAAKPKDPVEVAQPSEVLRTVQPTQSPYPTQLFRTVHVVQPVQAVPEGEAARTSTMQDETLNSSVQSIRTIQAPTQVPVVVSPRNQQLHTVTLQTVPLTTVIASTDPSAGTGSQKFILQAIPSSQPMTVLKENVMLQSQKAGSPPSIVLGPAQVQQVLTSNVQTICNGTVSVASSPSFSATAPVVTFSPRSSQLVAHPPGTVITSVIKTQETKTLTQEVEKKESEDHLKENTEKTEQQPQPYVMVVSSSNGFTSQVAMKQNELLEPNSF

For CGAATC, the binding signal (ELK1) was 1.01 fold enrichment (6-mer frequency, TF over GST control), the binding signal (GABPA) was 1.14 fold enrichment (6-mer frequency, TF over GST control) and the binding signal (ERG) was 1.05 fold enrichment (6-mer frequency, TF over GST control). For the same sequence, the binding signal (ELF1) was 1 fold enrichment (6-mer frequency, TF over GST control), the binding signal (EHF) was 1.06 fold enrichment (6-mer frequency, TF over GST control) and the binding signal (SPIB) was 1.13 fold enrichment (6-mer frequency, TF over GST control). For the same sequence, the binding signal (ETV5) was 1.07 fold enrichment (6-mer frequency, TF over GST control), the binding signal (ELK4) was 1.09 fold enrichment (6-mer frequency, TF over GST control) and the binding signal (ELF3) was 1.11 fold enrichment (6-mer frequency, TF over GST control). For the same sequence, the binding signal (ETV1) was 1.02 fold enrichment (6-mer frequency, TF over GST control), the binding signal (ERF) was 1.15 fold enrichment (6-mer frequency, TF over GST control) and the binding signal (ETV3L) was 1 fold enrichment (6-mer frequency, TF over GST control). The binding signal (SPDEF) was 1.12 fold enrichment (6-mer frequency, TF over GST control), the binding signal (ETV7) was 1.02 fold enrichment (6-mer frequency, TF over GST control) and the binding signal (ETV6) was 1.01 fold enrichment (6-mer frequency, TF over GST control).
